Molecules are shown by their SMILES. Structures can show the parent of a compound that is named as a salt. ± gives the standard deviation of the averaged measurements. In all, about 2,600 compounds were measured (“total cell number (DAPI+ nuclei) relative to DMSO vehicle control”: median about -1.4, lowest 2% from about -23 on). The sample holds the lowest values, similar compounds and a random draw of the others, so the mix is not that of the screen.

The assay deals with jimpy (Plp1 jimpy) mouse iPSC-derived oligodendrocyte progenitor cells. As to the kind of experiment: total cell number (DAPI+ nuclei) relative to DMSO vehicle control (SDs above negative control mean); higher = more surviving cells. The conditions noted are these: 10 µM; 3 days.
`O=C(O)C1(C(=O)O)CCC1.[NH2-].[NH2-].[Pt+2]` [Carboplatin]: the total cell number was -4.56 ± 1.4.
To `CSc1nc(N)c2ncn([C@@H]3O[C@H](COP(=O)(O)OP(=O)(O)OP(=O)(O)O)[C@H](O)C3O)c2n1` (stereo partly specified) [2-Methylthioadenosine triphosphate tetrasodium] belongs 1.81.
Compound `C=CC(=O)N1CCC[C@@H](n2nc(-c3ccc(Oc4ccccc4)cc3)c3c(N)ncnc32)C1` had a total cell number of -8.95.
In turn, `Nc1ncnc2c1c(-c1cccc(OCc3ccccc3)c1)cn2C1CC(CN2CCCC2)C1` (stereo unspecified) registered a total cell number of -25.8.
To `Nc1ncnc2c1c(-c1ccc(Oc3ccccc3)cc1)cn2C1CCCC1` belongs -5.56.
Then `O=C(Nc1ccccc1C(=O)NC1CCCCNC1=O)c1cc2ccccc2s1` (stereo unspecified), with -0.315.
As to `COC(=O)N[C@H](C(=O)N1CCC[C@H]1c1ncc(-c2ccc(-c3ccc(-c4cnc([C@@H]5CCCN5C(=O)[C@@H](NC(=O)OC)C(C)C)[nH]4)cc3)cc2)[nH]1)C(C)C`, the total cell number was -5.73.
Then `COc1cccc2c1[C@@H]1CN(CCCCn3c(=O)[nH]c4c(sc5ncc(-c6ccccc6)nc54)c3=O)C[C@@H]1CO2` [Fiduxosin hydrochloride], with -6.17; and `Cc1nc(C(=O)NCC(=O)O)c(O)c2ccc(Oc3ccccc3)cc12`, with 3.22.
To `C[C@@H](Oc1cc(-n2cnc3ccc(CN4CCN(C)CC4)cc32)sc1C(N)=O)c1ccccc1C(F)(F)F` belongs -14.7; to `CC(C)c1cc(C(=O)N2Cc3ccc(CN4CCN(C)CC4)cc3C2)c(O)cc1O`, -25.7.
For `Nc1ncnc2c1ncn2[C@@H]1O[C@H](COP(=O)(O)OP(=O)(O)OP(=O)(O)OP(=O)(O)OC[C@@H]2O[C@H](n3cnc4c(N)ncnc43)C(O)[C@@H]2O)[C@H](O)C1O` (stereo partly specified) [P1,P4-Di(adenosine-5')tetraphosphate triammonium], the total cell number was -0.947.
`Nc1c(S(=O)(=O)O)cc(Nc2ccc(Nc3nc(Cl)nc(Nc4cccc(S(=O)(=O)O)c4)n3)c(S(=O)(=O)O)c2)c2c1C(=O)c1ccccc1C2=O` [Reactive Blue 2] had a total cell number of -0.98.
Then `C[C@@H]1O[C@@H](O[C@H]2[C@H](Oc3cc(O)c(C(=O)CCc4ccc(O)cc4)c(O)c3)O[C@H](CO)[C@@H](O)[C@@H]2O)[C@H](O)[C@H](O)[C@H]1O` [Naringin Dihydrochalcone], with -0.984; and `Cc1nc2c([nH]1)c(=O)n(C)c(=O)n2Cc1ccco1` [Furafylline], with -0.322.
The compound `O=C(Nc1cccc(Nc2ncc(Br)c(NCCc3cnc[nH]3)n2)c1)N1CCCC1` returned a total cell number of -24.3.
Then `O=C(NCCCNc1nc(Nc2cccc(NC(=O)N3CCCC3)c2)ncc1I)c1cccs1`, with -23.5; and `C=CC(=O)Nc1cccc(Nc2nc(Nc3ccc(OCCOC)cc3)ncc2F)c1`, with -15.3.
In the case of `Cc1cnc(Nc2ccc(OCCN3CCCC3)cc2)nc1Nc1cccc(S(=O)(=O)NC(C)(C)C)c1`, the total cell number was -12.3.
Then `NC[C@@H]1O[C@H](c2ccccc2)Cc2c1ccc(O)c2O`, with -2.54; and `CCCCCCCCCCCCc1ccc(S(=O)(=O)Nc2nncs2)cc1`, with 1.21.

Values taken from the supplement of paper PMC6135742.
